# Data taken from PubChem BioAssay AID602244 (Sanford-Burnham Center for Chemical Genomics, 2012).
# The campaign covered roughly 360,000 compounds. About 1,300 (0.36%) were called active. What follows is part of a selection rich in actives, with near analogues and random picks from the rest. Unmarked numbers belong to inactive results. Rule as the data show it: active = inhibition above about 34% (passing the limit was not always enough); inactive = the rest.
# Molecular target: C-X-C chemokine receptor type 6 (Homo sapiens) (UniProt O00574)
# Sequence (O00574 whole entry, looked up): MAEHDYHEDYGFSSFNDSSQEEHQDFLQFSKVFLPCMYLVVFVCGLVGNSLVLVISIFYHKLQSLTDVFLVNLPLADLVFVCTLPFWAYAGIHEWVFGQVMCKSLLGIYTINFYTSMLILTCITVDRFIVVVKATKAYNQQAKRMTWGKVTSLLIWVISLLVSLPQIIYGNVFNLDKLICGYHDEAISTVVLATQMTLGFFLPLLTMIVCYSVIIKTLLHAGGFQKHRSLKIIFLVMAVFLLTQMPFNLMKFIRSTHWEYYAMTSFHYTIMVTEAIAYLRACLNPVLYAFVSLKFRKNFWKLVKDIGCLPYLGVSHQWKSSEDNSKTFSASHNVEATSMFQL
# Experiment: blockade of CXCL16-induced CXCR6 beta-arrestin recruitment – cell-based, luminescence, CHO-K1 PathHunter, 1536-well, primary screen (AID 602244);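 also: antagonist mode with CXCL16 agonist at 10 nM final; 0% = 10 nM CXCL16 with DMSO and 100% = unstimulated wells without agonist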
# Details: at 20 µM, stronger effect = higher value
row,SMILES,inhibition
1,O=C1C=CC(=O)N1c1ccc(N2CCCCC2)cc1,74.7% (active)
2,O=C(C1CC(=O)N(c2ccc(F)cc2)C1)N1CCN(c2ccccc2)CC1 (centres undefined),7%
3,Nc1ccccc1SC(C[N+](=O)[O-])c1ccccc1 (centres undefined),43.8% (active)
4,CCc1cc2c(=O)n(-c3ccccc3)c(SCC(=O)O)nc2s1,-2%
5,O=C(NNC(=S)NCCCN1CCOCC1)c1ccncc1,3.2%
6,NC(=O)c1ccc(N2CCCC2)nc1,1%
7,COc1ccc2c(c1)c(=Cc1ccc(N(C)C)cc1)c1cc(-c3ccccc3)[n+](C)n12,39.6% (active)
8,CCCCn1c(N)c(N(CC(C)C)C(=O)c2cccc(S(=O)(=O)N3CCN(C(C)=O)CC3)c2)c(=O)[nH]c1=O,1.2%
9,CC(=O)/C(=N\Nc1ccc(Cl)cc1Cl)Sc1cccc2cccnc12,46.4% (active)
10,CCN(CC)C(=O)CC1(c2ccccc2OC)CCOC(C(C)C)C1 (centres undefined),6.3%
11,COc1cccc(NC(=O)C(=O)c2cn(CC(=O)N3CCOCC3)c3ccccc23)c1,6%
12,O=C1NCC(c2ccccc2)(c2ccccc2)C(=O)N1,3.6%
13,C/C(=N\NS(=O)(=O)c1ccc(Cl)cc1)c1ccc(NC(=O)c2ccco2)cc1,0.1%
14,O=[N+]([O-])c1ccc(N=NNc2ccc([N+](=O)[O-])cc2)cc1,39.7% (active)
15,Nc1nnc(C2CCCC2)s1,-3.7%
16,CCCCc1nc2cc(C(=O)N3CCCCC3CCO)ccc2o1 (centres undefined),4%
17,CC(=O)Nc1ccc(S(=O)(=O)NCC2CCC(C(=O)NCCc3ccccc3)CC2)cc1 (centres undefined),6.1%
18,Cc1ccc(N=Cc2c(O)n(-c3nccs3)c(=O)c3ccccc23)c(C)c1,4.8%
19,COCCCNC(=S)NC(=O)c1ccc([N+](=O)[O-])cc1,75% (active)
20,O=C(CNC(=O)c1cccnc1)N/N=C/c1cc(Br)c(O)c(Br)c1,1.1%
21,CC1CN(CC(=O)NC(C)c2ccccc2)CC(C)O1 (centres undefined),4.8%
22,COc1cccc2sc(N(CCCN(C)C)C(=O)CCS(=O)(=O)c3ccccc3)nc12,44.2% (active)
23,O=C(c1ccncc1)N1CCN(S(=O)(=O)c2cc(C(F)(F)F)cc(C(F)(F)F)c2)CC1,-2.1%

row,SMILES,inhibition
1,COc1ccc(CN2CCNC(=O)C2CC(=O)NCc2cn[nH]c2-c2ccccc2)c(F)c1 (centres undefined),-0.4%
2,N#Cc1c(NC(=O)c2ccc(N3CCOCC3)c([N+](=O)[O-])c2)sc2c1CCCC2,15.6%
3,CCc1ccccc1N(CC(=O)N1CCN(c2ccccc2F)CC1)S(C)(=O)=O,1.2%
4,CC(C)(C)S(=O)(=O)c1ccccc1-c1noc(-c2ccccc2)c1C(N)=O,-0.6%
5,O=C(NCCCc1ccccc1)c1cc(COc2c(F)cccc2F)on1,7.9%
6,CCCCCCCCCCOC(=O)C[N+](C)(C)CC1CCCCC1O (centres undefined),57.1% (active)
7,Cc1ccc(-c2ccnc3[nH]n(-c4ccccc4)c(=O)c23)cc1,12.9%
8,CC(NC(=O)Cn1cc(C(F)(F)F)cc(Cl)c1=O)c1ccccc1 (centres undefined),-4.9%
9,CCOn1c(=O)c(=O)n(O)c2ccccc21,3.7%
10,CC1(C(=O)NCCc2c[nH]c3ccccc23)C=CC2(CCCCC2)N1C(=O)c1ccccc1 (centres undefined),-1.9%
11,CC(Oc1cccc(Cl)c1)C(=O)Nc1ccc(S(=O)(=O)Nc2ncccn2)cc1 (centres undefined),-1.1%
12,COc1cc(SC#N)ccc1N=Cc1c(C)[nH]n(-c2ccc(C)cc2)c1=O,-2%
13,COc1cccc(CC(=NO)c2cccc(OC)c2)c1,7.2%
14,COc1ccc(C2/C=C\CN(S(=O)(=O)c3cccs3)CC(=O)N2Cc2ccc(F)cc2)cc1 (centres undefined),10.5%
15,O=C(COC(=O)c1cccc(Br)c1)Nc1cccc2c1C(=O)c1ccccc1C2=O,-9.2%
16,O=C(O)c1ccc(NN=CC2=C(N3CCOCC3)/C(=C/c3ccccc3)CC2)cc1,-2.9%
17,S=c1[nH]ccn1-c1ccc(Cl)cc1,-3.9%
18,Cc1ccc(-c2noc(CCC(=O)Nc3ccccc3N3CCN(C)CC3)n2)cc1,6%
19,COC(=O)C1=C(C(=O)OC)[C@@H]2N(C)c3ccccc3[C@@]23C[C@@H](C(=O)OC)N(C(C)=O)C3=N1,0.7%
20,Cc1noc(C)c1C(=O)N(CC(=O)NC1CCCC1)Cc1ccccc1F,-0.5%
21,CCCNC(=O)c1cnc(-c2ccccc2)nc1-c1ccccc1,12%
22,COc1ccc(CCNC(=O)CSc2nc(-c3ccc(OC)c(OC)c3)ccc2C#N)cc1,7.6%
23,COc1cccc(CNC(=O)C2CCN(S(=O)(=O)c3cccc4cccnc34)CC2)c1,-1.1%

row,SMILES,inhibition
1,Cc1oc2cc([N+](=O)[O-])c(O)c([N+](=O)[O-])c2c1C(=O)c1ccc(Br)cc1,25.7%
2,Cc1ccc(/C=N/NC(=O)CSc2nc3ccccc3o2)cc1,-6.5%
3,CC(C)N1C(=O)C2C(C(=O)NC3CCCCC3)C3C=CC2(O3)C1C(=O)NC1CCCC1 (centres undefined),-4.9%
4,COC(=O)/C=C\C(=O)Nc1cccc([N+](=O)[O-])c1,74.8% (active)
5,C/C(=N\NC(=S)NCc1ccccc1)C1CCCCC1,21.2%
6,O=C(C1CC(=O)N(C2CCCCC2)C1)N1CCN(c2ccccc2)CC1 (centres undefined),37% (active)
7,CC(=O)c1cc(NC(=O)c2ccccc2)c(=O)oc1/C=C/N(C)C,9.9%
8,CCc1noc(C)c1C(=O)N1CCCSC1=Nc1ccccc1OC,-1.3%
9,Cc1ccc(C(=O)NC2CCN(C(=O)Nc3ccc(F)cc3)CC2)cc1,-6%
10,CC(=O)N1CCc2c(sc(NC(=O)CCS(=O)(=O)c3ccc(C)cc3)c2C(N)=O)C1,8.6%
11,C/C(=N\NC(=O)Cc1ccc(Cl)cc1)c1ccccn1,88.7% (active)
12,COc1cccc(CN(C)CC2CCCN(CCc3ccc(Cl)cc3)C2)c1OC (centres undefined),3.7%
13,CC(=O)Nc1cc(-c2ccc(N3CCN(C)CC3)cc2)cn2c(-c3ccc(F)cc3)cnc12,89.5% (active)
14,CC(=O)Nc1nc(C)c(Cc2ccccc2)c(=O)[nH]1,4.4%
15,COc1cc(NC(=O)C2CCN(c3cnccn3)CC2)cc(OC)c1,-10.3%
16,Cc1ccc(NC(=O)CN(C)C(=O)COC(=O)c2nccnc2N)cc1,-1.8%
17,Cc1ccc(N2C(=O)SC(N(CC(=O)O)c3ccc(C)cc3)C2=O)cc1 (centres undefined),4%
18,Cn1cccc1C(=O)NC(=O)COC(=O)Cc1coc2ccc3ccccc3c12,-1.2%
19,O=C(C1CC(=O)N(C2CCCC2)C1)N1CCN(c2cccc(C(F)(F)F)c2)CC1 (centres undefined),-1.4%
20,CC(C)(C)C1CCC(=NNC(=O)c2ccc(Br)o2)CC1 (centres undefined),-5%
21,CCCCOc1ccc(C(=O)NCC(=O)OCC(=O)c2c(N)n(C)c(=O)n(C)c2=O)cc1,2.3%
22,Cc1cccc(-n2c(O)c(C=Nc3ccccc3N)c(=O)[nH]c2=O)c1,108% (active)
23,COc1ccc(C[C@H]2CN3C(=NC[C@H]3C)N2CCNC(=O)CCC2CCCCC2)cc1,5.3%

row,SMILES,inhibition
1,CC(=O)Oc1ccc(Cn2c(C)c(C(=O)NCc3ccc(C#N)cc3)sc2=O)cc1,3.1%
2,O=c1ccc2c(-c3ccccc3S(=O)(=O)O)c3ccc(O)c(O)c3oc-2c1O,47.9% (active)
3,CCOc1ccc(CN2CCC(n3nccc3NC(=O)C3CC3)CC2)cc1CO,3.8%
4,C=CCOc1ccc(Cl)cc1CNCCCN1CCOCC1,-3%
5,COc1ccc(CNC(=O)[C@@H]2CC=C[C@@H]3CCN(C4CC4)C(=O)[C@@H]32)cc1,-0.1%
6,Oc1ccc2ccccc2c1N=Nc1nccs1,65.1% (active)
7,COc1ccccc1-c1cc(NC(C)=O)c2ncc(-c3ccc(F)cc3)n2c1,8.7%
8,Cc1nn(C(C)CC(=O)O)c(C)c1C (centres undefined),3.3%
9,Cc1cc(C)nc(S/C=C/C(=O)c2ccccc2)n1,46.1% (active)
10,CCn1cc(C(=O)N2CC=C(c3ccccc3)CC2)c(=O)c2ccc(C)nc21,-18.1%
11,CC[C@@H]1Cc2cc(O)ccc2C2=C1c1ccc(O)cc1C[C@H]2CC,-3.2%
12,CCCC(=O)Nc1ncnc2c1ncn2[C@@H]1O[C@@H]2OP(=O)(O)OC[C@H]2[C@H]1OC(=O)CCC,-1%
13,COc1cccc(NCCC(=O)c2cccc([N+](=O)[O-])c2)c1,2.4%
14,Cc1ccc(-c2nn(-c3ccc(F)cc3)cc2C(=O)NCC(c2cccs2)N2CCOCC2)cc1 (centres undefined),15.5%
15,O=C(CNc1ccccc1N1CCCC1=O)Nc1cc(Cl)ccc1-n1cncn1,-1%
16,CC(C)N=C1CCCC1C(=S)SSC(=S)C1CCCC1=NC(C)C (centres undefined),78.9% (active)
17,O=C(NC1=CC(=O)c2ccccc2C1=O)c1ccccc1,71.6% (active)
18,O=C1CC(c2cccc(F)c2)C2=C(CCCC2=O)N1 (centres undefined),-9.4%
19,COCCN(C(=S)Nc1cccc(Cl)c1C)C(C)c1ccco1 (centres undefined),3.3%
20,CCCCN(CCCC)C(=O)CCS(=O)(=O)c1ccc2c(c1)n(C)c(=O)c(=O)n2C,-7.5%
